In PubChem BioAssay (NCATS):
Values joined by “and” are separate entries in the source; they are usually repeats but may differ in a detail not shown here. Identical values can stand only once. Results filed as inconclusive are left out. Active and inactive are the calls of the source. Unless noted, calls come from the whole dose curve; as a rule, active = well fitted curve in the direction sought with a large enough effect; inconclusive = small, poorly fitted or top-dose-only effect, or another doubt; inactive = no such curve, though single readings can be large; an effect the other way counts as inactive or inconclusive.

What was measured:
[1] = Cell Viability - BJ (AID 421; calls by dose curve;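 note: potency is the fitted concentration of half-maximal effect; cells exposed to compound for 40 hours at 37 °C before readout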); details: BJ fibroblast viability, qHTS
Procedure, shortened: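 Cytotoxicity in human BJ foreskin fibroblasts is scored as loss of cellular ATP after a 40-hour exposure, measured by luciferase luminescence. Controls are DMSO and 100 uM tamoxifen.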

[2] = Cell Viability - Jurkat (AID 426;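 active = dose-dependent loss of cell ATP signal giving a full or clear fitted curve, ranked by lower potency value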;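 note: potency is the fitted concentration of half-maximal effect; cells exposed to compound for 40 hours at 37 °C before ATP read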); details: qHTS
Procedure, shortened: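 Cytotoxicity was scored as loss of cellular ATP, measured by luciferase-based luminescence, in Jurkat clone E6-1 cells after 40 h compound treatment; tamoxifen and doxorubicin served as positive controls.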

[3] = Cell Viability - Hek293 (AID 427;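 active = compounds whose dose-response curve shows a full or clear partial loss of cell viability, called from curve shape rather than a numeric limit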;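 note: potency is the fitted concentration of half-maximal effect; cells exposed to compound for 40 hours at 37 °C before reading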); details: qHTS
Procedure, shortened: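 qHTS, human embryonic kidney (adenovirus-transformed) cells; 40 hr cpd, 37 °C; CellTiter-Glo ATP luminescence. Norm: DMSO = 0, 100 uM tamoxifen = 100% inhibition. Hill-fit AC50.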

[4] = Cell Viability - MRC5 (AID 434; calls by dose curve;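 note: potency is the fitted concentration of half-maximal effect; cells exposed to compound for 40 hours at 37 °C; potency reflects cytotoxicity seen as loss of intracellular ATP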); details: MRC5 lung fibroblast viability, qHTS
Procedure, shortened: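 AC50 values come from Hill-equation fits of intracellular ATP loss, measured by CellTiter-Glo luminescence. Normal lung fibroblasts (MRC5) had 40 hr compound treatment at 37 C, normalized between DMSO and 100 uM tamoxifen.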

[5] = Cell Viability - Mesenchymal (AID 546); details: mesenchymal cells viability, qHTS; series mostly up to 91.7 µM;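 note: cells exposed to compound for 40 hours before reading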
Procedure, shortened: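 CellTiter-Glo luminescence (intracellular ATP, 20 min room temperature) after 40 hr compound exposure at 37 °C of 1000 glomerulus-derived human kidney mesenchymal cells/well; AC50 values obtained by fitting qHTS concentration-response data to the Hill equation.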

[6] = Cellular Toxicity (caspase-3) SHSY5Y (AID 657); details: SH-SY5Y caspase-3 activation, DMSO zero, 10 µM staurosporine = 100%; series mostly up to 91.7 µM
Procedure, shortened: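 Luminescent Caspase-Glo 3/7 read-out, 1 hr room temperature, follows 16 hours of compound treatment of SH-SY5Y cells at 37 °C. Normalization: DMSO basal, 10 uM staurosporine as 100%; AC50 values from Hill-equation concentration-response fits.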

[7] = Cellular Toxicity (caspase-3) MRC-5 (AID 659); details: MRC-5 cells, luminescence, normalized: DMSO 0%, 10 µM staurosporine 100%; series mostly up to 91.7 µM
Procedure, shortened: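 Luminescent Caspase-Glo 3/7 read-out (1 h, room temperature) after a 16 h, 37 °C compound exposure of MRC-5 lung fibroblasts at 1500 cells/well. Concentration-response AC50 from Hill equation; 0% DMSO, 100% 10 uM staurosporine.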

[8] = Cellular Toxicity (caspase-3) Mesangial (AID 660); details: mesangial cells, normalized: DMSO 0%, 100 µM tamoxifen 100%; series mostly up to 91.7 µM;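 note: combined caspase 3 and 7 activity read by Caspase-Glo luminescence; cells exposed to compound for 16 h before the caspase read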
Procedure, shortened: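 AC50 values come from Hill-equation fits of caspase 3/7 activation, measured as Caspase-Glo luminescence in human glomerular mesangial cells exposed to compound for 16 h at 37 °C; 100% set by 100 uM tamoxifen.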

[9] = Cellular Toxicity (caspase-3) SK-N-SH (AID 661); details: SK-N-SH caspase-3 activation, qHTS; series mostly up to 91.7 µM
Procedure, shortened: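 Apoptosis readout in SK-N-SH neuroblastoma: Caspase-Glo 3/7 luminescence following 16 hr treatment in complete culture medium. Normalization used DMSO and 10 uM staurosporine controls.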

[10] = Cellular Toxicity (caspase-3) Hek293 (AID 664); details: HEK293 caspase-3 activation, DMSO = 0%, 100 µM tamoxifen = 100%; at 92.2 µM (top of the series);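 note: cells exposed to compound for 16 h at 37 °C before readout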
Procedure, shortened: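 Apoptosis readout: Caspase-Glo 3/7 signal in human HEK293 cells following 16-hour compound incubation. Responses scaled between DMSO baseline and 100 uM tamoxifen.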

[11] = Cellular Toxicity (caspase-3) N2a (AID 665); details: N2a cells, luminescence, normalized: DMSO 0%, 10 µM staurosporine 100%; series mostly up to 92.2 µM;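 note: compound exposure lasted 16 h at 37 °C before readout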
Procedure, shortened: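 Concentration-response qHTS: compound-induced caspase-3/7 luminescence in N2a cells (16 h, 37 °C), relative to DMSO and 10 uM staurosporine controls; AC50 obtained using the standard Hill equation.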

[12] = Cell Viability - LYMP1-002 - Assay at 16 hr (AID 948); details: LYMP1-002 lymphoblastoid cell viability; series mostly up to 92.2 µM;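 note: 0% = DMSO alone and full effect = 92 µM tetraoctylammonium bromide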
Procedure, shortened: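 ATP luminescence (CellTiter-Glo) was measured after 16 hr compound exposure at 37 C of 2500 lymphoblastoid LYMP1-002 cells per well. Concentration-response curves were fitted with the Hill equation to give AC50.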

[13] = MultiTox-Fluor Cytotoxicity Assay - LYMP1-003 - Dead Cells (AID 961); details: LYMP1-003 lymphoblastoid cells, dead-cell protease fluorescence; series mostly up to 92.2 µM; note: nearly all actives have a fitted effect of over 70% in size; note: potency is the fitted concentration of half-maximal effect
Procedure, shortened: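 LYMP1-003 lymphoblastoid, 2500 cells/well, 5 hr settle then 16 hr cpd at 37 C; MultiTox-Fluor reagent 60 min RT; Ex/Em 485/520 dead-cell signal; norm. DMSO = 0%, 15 uM tetraoctylammonium bromide = 100%; Hill AC50.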

[14] = MultiTox-Fluor Cytotoxicity Assay - LYMP1-003 - Live Cells (AID 962); details: LYMP1-003 lymphoblastoid cells, MultiTox-Fluor live-cell protease fluorescence; series mostly up to 92.2 µM;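 note: 0% = DMSO only and full loss = 92 µM tetraoctylammonium bromide; cytotoxic hits lower the live-cell protease signal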
Procedure, shortened: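 Human lymphoblastoid line LYMP1-003 in complete culture medium, treated 16 hr with titrated compounds. Viable cells quantified via cell-permeant GF-AFC substrate fluorescence; AC50 derived by Hill fitting.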

[15] = Cell Viability - LYMP1-003 - Assay at 24 hr (AID 963); details: LYMP1-003 lymphoblastoid cell viability; series mostly up to 92.2 µM;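 note: plate controls were DMSO only for no effect and tetraoctylammonium bromide positive control for full effect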
Procedure, shortened: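 The lymphoblastoid line was treated with titrated compounds for 24 hours, and viable cell number estimated from luciferase-based ATP luminescence.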

[16] = Cell Viability - LYMP2-008 (AID 980); details: LYMP2-008 lymphoblastoid cell viability, qHTS; series mostly up to 92.2 µM; note: nearly all actives have a fitted effect of over 60% in size; note: potency is the fitted concentration of half-maximal effect
Procedure, shortened: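 Measured: ATP-dependent luminescence, proportional to viable cell number, in human lymphoblastoid cells treated 24 hr with compound in complete culture medium. Values are AC50s from Hill-equation modelling of qHTS titrations.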

[17] = qHTS Assay for Identification of Small Molecule Inducers of Hypoxia Response (AID 2120; active = well fitted curve in the direction sought with a large enough effect in the signal ratio, with a control signal flat, not every such curve was filed as active; the % refers to the signal ratio; note: 0% is about no effect); details: hypoxia response reporter cells, beta-lactamase ratio readout; series mostly up to 104 µM
Procedure, shortened: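 HRE-bla ME-180, 2500 cells/well, 0.5% dialyzed FBS medium; cpd titration, 17 h 37 degrees C; CCF4 2.5 h RT; Ex 405, Em 460/530 ratio -> %Activity, AC50.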

[18] = target: Peroxisome proliferator-activated receptor alpha (Homo sapiens) (UniProt Q07869); test: qHTS assay for small molecule agonists of the peroxisome proliferator-activated receptor alpha (PPARalpha) signaling pathway (AID 651778); details: PathHunter PPARalpha complementation, chemiluminescence, 6 h; active compounds read high; note: % of control where 0% means no effect
Peroxisome proliferator-activated receptor alpha (Homo sapiens), sequence (Q07869 whole entry, looked up): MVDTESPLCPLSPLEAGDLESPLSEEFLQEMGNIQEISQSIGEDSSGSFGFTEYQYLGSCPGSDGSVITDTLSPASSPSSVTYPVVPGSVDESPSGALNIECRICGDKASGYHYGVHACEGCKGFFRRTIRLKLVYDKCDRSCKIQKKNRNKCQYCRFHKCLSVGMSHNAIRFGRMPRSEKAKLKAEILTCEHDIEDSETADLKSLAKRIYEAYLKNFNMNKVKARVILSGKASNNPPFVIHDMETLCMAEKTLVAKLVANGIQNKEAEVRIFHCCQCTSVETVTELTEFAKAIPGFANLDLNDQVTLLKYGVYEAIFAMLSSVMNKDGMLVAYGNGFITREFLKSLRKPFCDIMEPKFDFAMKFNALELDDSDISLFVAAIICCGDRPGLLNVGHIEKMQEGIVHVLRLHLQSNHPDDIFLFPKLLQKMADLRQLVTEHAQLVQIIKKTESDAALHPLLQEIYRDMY
Procedure, shortened: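 Chemiluminescence from complemented enzyme reported PPARalpha activation in cells after 6 hr of compound treatment at 37 C. The detection reagent was incubated for 60 min at room temperature, and compounds were scored as agonists.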

[19] = qHTS assay for small molecule agonists of the antioxidant response element (ARE) signaling pathway measured by Nrf2-dependant transcriptional activity - cell viability counter screen (AID 720653; active = well fitted curve in the direction sought with a large enough effect in the repeat runs; an effect the other way counts as inactive or inconclusive; note: % is set by controls: 0 for no effect and ±100 for the full control effect); details: ARE-bla HepG2 viability, CellTiter-Glo ATP luminescence, 16 h; active compounds read low
Procedure, shortened: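 Cytotoxicity counter screen: intracellular ATP quantified by CellTiter-Glo luminescence in the same ARE-bla HepG2 plates, after 16 h compound exposure and a 2 h beta-lactamase substrate step.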

[20] = qHTS assay for cell viability of the p53RE-bla HCT-116 cell line (AID 743292); details: p53RE-bla HCT-116 viability, ATP luminescence, 16 h; series mostly up to 95 µM; note: % is set by controls: 0 for no effect and ±100 for the full control effect; nearly all actives have a fitted effect of over 55% in size
Procedure, shortened: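 Compound-exposed HCT-116 (p53RE-bla) cells, 4,000 per well, were kept 16 h at 37 C following a 5 h preincubation. Cell number was estimated from total ATP by CellTiter-Glo luminescence read after 30 min at room temperature.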

O=[N+]([O-])c1cccc(O)c1
inactive: Potency [1] > 92 µM | Potency [2] > 92 µM | Potency [3] > 92 µM | Potency [4] > 92 µM | Potency [5] | outcome [6] | outcome [7] | outcome [8] | Potency [9] | caspase-3 activation [10] 0.974% | outcome [11] | outcome [12] | Potency [13] | outcome [14] | outcome [15] | Potency [16] | Potency [17] | max response [18] -4.41% | max response [19] -0.267% | Potency [20]

[O-][Cl+2]([O-])O
inactive: Potency [1] > 92 µM | Potency [2] > 92 µM | Potency [3] > 92 µM | Potency [4] > 92 µM | Potency [5] | outcome [6] | outcome [7] | outcome [8] | Potency [9] | caspase-3 activation [10] -0.13% | outcome [11] | outcome [12] | Potency [13] | outcome [14] | outcome [15] | Potency [16] | Potency [17] | max response [18] -2.92% | max response [19] 27.9% | Potency [20]

FC(Cl)(Cl)Cl
inactive: Potency [1] > 92 µM | Potency [2] > 92 µM | Potency [3] > 92 µM | Potency [4] > 92 µM | Potency [5] | outcome [6] | outcome [7] | outcome [8] | Potency [9] | caspase-3 activation [10] -1.27% | outcome [11] | outcome [12] | Potency [13] | outcome [14] | outcome [15] | Potency [16] | Potency [17] | max response [18] -4.74% | max response [19] -4.09% | Potency [20]

Clc1ccc(C(Cl)(Cl)Cl)cc1Cl
inactive: Potency [1] > 92 µM | Potency [2] > 92 µM | Potency [3] > 92 µM | Potency [4] > 92 µM | Potency [5] | outcome [6] | outcome [7] | outcome [8] | Potency [9] | caspase-3 activation [10] 1.11% | outcome [11] | outcome [12] | Potency [13] | outcome [14] | outcome [15] | Potency [16] | Potency [17] | max response [18] 1.82% | max response [19] -18% | Potency [20]

Cc1ccc(N)c(N)c1
inactive: Potency [1] > 92 µM | Potency [3] > 92 µM | Potency [4] > 92 µM | Potency [5] | outcome [6] | outcome [7] | outcome [8] | Potency [9] | caspase-3 activation [10] 8.54% | outcome [11] | outcome [12] | Potency [17] | max response [18] -2.85% | max response [19] -6.6% | Potency [20]
active: Potency [2] 9.63 µM | Potency [13] 15.8 µM | Potency [16] 39.8 µM

BrCC(Br)C1CCC(Br)C(Br)C1 (stereo not drawn)
inactive: Potency [1] > 92 µM | Potency [2] > 92 µM | Potency [3] > 92 µM | Potency [4] > 92 µM | Potency [5] | outcome [6] | outcome [7] | outcome [8] | Potency [9] | caspase-3 activation [10] 6.64% | outcome [11] | outcome [12] | Potency [13] | outcome [14] | outcome [15] | Potency [16] | Potency [17] | max response [18] 4.79% | max response [19] -1.58% | Potency [20]

ClCC(Cl)Cl
inactive: Potency [1] > 92 µM | Potency [2] > 92 µM | Potency [3] > 92 µM | Potency [4] > 92 µM | Potency [5] | outcome [6] | outcome [7] | outcome [8] | Potency [9] | caspase-3 activation [10] -0.541% | outcome [11] | outcome [12] | Potency [13] | outcome [14] | outcome [15] | Potency [16] | Potency [17] | max response [18] 4.99% | max response [19] -5.62% | Potency [20]

C=CCCC#N
inactive: Potency [1] > 92 µM | Potency [2] > 92 µM | Potency [3] > 92 µM | Potency [4] > 92 µM | Potency [5] | outcome [6] | outcome [7] | outcome [8] | Potency [9] | caspase-3 activation [10] -0.209% | outcome [11] | outcome [12] | Potency [13] | outcome [14] | outcome [15] | Potency [16] | Potency [17] | max response [18] -3.78% | max response [19] -16.2% | Potency [20]

CC[N+](=O)[O-]
inactive: Potency [1] > 92 µM | Potency [2] > 92 µM | Potency [3] > 92 µM | Potency [4] > 92 µM | Potency [5] | outcome [6] | outcome [7] | outcome [8] | Potency [9] | caspase-3 activation [10] 3.71% | outcome [11] | outcome [12] | Potency [13] | outcome [14] | outcome [15] | Potency [16] | Potency [17] | max response [18] 1.55% | max response [19] 9.27% | Potency [20]

CCSC(=O)N1CCCCCC1
inactive: Potency [1] > 92 µM | Potency [2] > 92 µM | Potency [3] > 92 µM | Potency [4] > 92 µM | Potency [5] | outcome [6] | outcome [7] | outcome [8] | Potency [9] | caspase-3 activation [10] 2.55% | outcome [11] | outcome [12] | Potency [13] | outcome [14] | outcome [15] | Potency [16] | Potency [17] | max response [18] 3.66% and -1.17% | max response [19] -5.76% and -1.37% | Potency [20]
